# Laboratory results taken from PubChem BioAssay AID2577 (National Center for Advancing Translational Sciences (NCATS), 2010).
# Values without a mark were called inactive. The call rests on the fitted dose curve; in most records, active means well fitted curve in the direction sought with a large enough effect; inactive means no such curve, though single readings can be large or run the other way.
# Target: Lysosomal alpha-glucosidase (Homo sapiens) (UniProt P10253)
# Assay: qHTS Assay for Inhibitors and Activators of N370S glucocerebrosidase as a Potential Chaperone Treatment of Gaucher Disease: Alpha-Glucosidase Counterscreen
# Settings: purified human alpha-glucosidase, 4MU-alpha-glucoside fluorescence
# Source text: NIH Chemical Genomics Center [NCGC] NIH Molecular Libraries Probe Production Centers Network [MLPCN] MLPCN Grant: MH086442-01 Assay Submitter (PI): Wei Zheng Glucocerebrosidase (GC) catalyzes the hydrolysis of beta-glucocerebroside to glucose and ceramide in lysosomes. Mutations in the glucocerebrosidase gene result in Gaucher disease, an autosomal recessive lysosomal storage disorder. Many of the mutations encountered in patients with Gaucher disease are missense alterations that may cause misfolding, decreased stability and/or mistrafficking of this lysosomal protein. […] These inhibitors include iminosugar analogs and three non-iminosugar inhibitors identified from a previous HTS of 62,000 compounds with the wild type recombinant enzyme. However, the enhancement of enzyme activity by the chaperone action of an enzyme inhibitor must be balanced against the direct inhibition of the enzyme. An enzyme activator could also function as a chaperone by binding to the enzyme and helping to correct its misfolding and mistrafficking. While activators for GC have not yet been identified, they may have better therapeutic potential than inhibitors. Therefore the discovery and development of chemical activators may provide a new strategy for the chaperone therapy. To characterize compound selectivity, selected hits from the primary screen were screened against purified alpha-glucosidase, a related sugar hydrolase. Alpha-glucosidase is responsible for hydrolysis of terminal, non-reducing 1,4-linked alpha-D-glucose residues with release of alpha-D-glucose.
# NCGC Assay Protocol Summary: This is a fluorogenic enzyme assay with 4-methylumbelliferyl-alpha-D-[…] as the substrate and human alpha-glucosidase as the enzyme preparation. Upon the hydrolysis of this fluorogenic substrate, the resulting product, 1. 4-methyllumbelliferone, can be excited at 365 nm and emits at 440 nm which can be detected by a standard fluorescence plate reader. Data were normalized to the controls for basal activity (without enzyme) and 100% activity (with enzyme). The AC50 values were determined from concentration-response data modeled with the standard Hill equation. Assay buffer: 50 mM citric acid (titrated with potassium phosphate to pH 5.0), 0.005% Tween-20, pH 5.0. (pH 5.0 is an optimal condition for this enzyme assay) 1536-well assay protocol for the human alpha-glucosidase: (1) Add 2 ul/well of enzyme (4 nM final) (2) Add 23 nL compounds in DMSO solution. The final titration was 0.7 nM to 77 uM. (3) Add 1 ul of substrate (400 uM final) (4) Incubate at room temperature for 20 min. (5) Add 2 ul stop solution (1M NaOH and 1M Glycine mixture, pH 10) (6) Detect the assay plate in a ViewLux plate reader (PerkinElmer) with Ex=365 nm and Em=440nm. Keywords: Alpha-glucosidase, Pompe Disease, pharmacological chaperone, chaperone therapy, high throughput screening, alpha-glucosidase inhibitor, MLSMR, MLSCN, NIH Roadmap, qHTS and NCGC
row,Compound,max response [%]
1,O=S(=O)(c1ccccc1)N1CCN(c2nc(-c3ccc(F)cc3)nc3cc(Cl)ccc23)CC1,-8.72
2,O=S(=O)(c1ccc(Cl)cc1)N1CCN(c2nc(-c3cccc(Br)c3)nc3ccccc23)CC1,-4.16
3,O=S(=O)(c1ccccc1C(F)(F)F)N1CCN(c2nc(-c3cccs3)nc3ccccc23)CC1,-3.11
4,O=S(=O)(c1ccc(F)cc1)N1CCN(c2nc(-c3cccs3)nc3ccccc23)CC1,-15.5
5,N#Cc1ccc(S(=O)(=O)N2CCN(c3nc(-c4cccs4)nc4ccccc34)CC2)cc1,-5.53
6,O=S(=O)(c1ccc(Cl)cc1)N1CCN(c2nc(-c3ccc(Cl)cc3)nc3ccccc23)CC1,1.68
7,O=[N+]([O-])c1ccc(S(=O)(=O)N2CCN(c3nc(-c4cccs4)nc4ccccc34)CC2)cc1,-5.9
8,O=[N+]([O-])c1cccc(S(=O)(=O)N2CCN(c3nc(-c4ccccc4)nc4ccccc34)CC2)c1,-5.2
9,O=S(=O)(c1cccc(C(F)(F)F)c1)N1CCN(c2nc(-c3ccccc3)nc3ccccc23)CC1,-12.7
10,O=S(=O)(c1ccccc1Cl)N1CCN(c2nc(-c3ccccc3)nc3ccccc23)CC1,-4.34
11,O=S(=O)(c1ccc2c(c1)CCCC2)N1CCN(c2nc(-c3cccs3)nc3ccccc23)CC1,-7.5
12,O=[N+]([O-])c1cccc(S(=O)(=O)N2CCN(c3nc(-c4cccs4)nc4ccccc34)CC2)c1,-3.53
13,O=S(=O)(c1ccccc1F)N1CCN(c2nc(-c3cccs3)nc3ccccc23)CC1,-14.1
14,Cc1ccc(S(=O)(=O)N2CCN(c3nc(-c4ccc(F)cc4)nc4cc(Cl)ccc34)CC2)cc1,-4.96
15,O=S(=O)(c1ccc(Br)cc1)N1CCN(c2nc(-c3cccs3)nc3ccccc23)CC1,-4.2
16,O=S(=O)(c1ccc2ccccc2c1)N1CCN(c2nc(-c3cccs3)nc3ccccc23)CC1,-7.23
17,O=S(=O)(c1ccc(C(F)(F)F)cc1)N1CCN(c2nc(-c3cccs3)nc3ccccc23)CC1,-11.2
18,O=[N+]([O-])c1ccc(S(=O)(=O)N2CCN(c3nc(-c4ccccc4)nc4ccccc34)CC2)cc1,-3.59
19,N#Cc1ccccc1S(=O)(=O)N1CCN(c2nc(-c3ccccc3)nc3ccccc23)CC1,-12.3
20,O=S(=O)(c1ccc(F)cc1)N1CCN(c2nc(-c3cccc(Br)c3)nc3ccccc23)CC1,-5.01
21,COc1ccc(-c2nc(N3CCN(S(=O)(=O)c4ccc(F)cc4)CC3)c3ccccc3n2)cc1,-2.56
22,COc1ccc(S(=O)(=O)N2CCN(c3nc(-c4ccccc4)nc4ccccc34)CC2)cc1,-14.8
23,O=S(=O)(c1ccc2c(c1)CCC2)N1CCN(c2nc(-c3ccccc3)nc3ccccc23)CC1,-9.75
24,O=S(=O)(c1ccc(Cl)cc1)N1CCN(c2nc(-c3cccs3)nc3ccccc23)CC1,-6.67
25,CCOc1ccc(S(=O)(=O)N2CCN(c3nc(-c4ccccc4)nc4ccccc34)CC2)cc1,-10.9
26,NS(=O)(=O)c1ccc(S(=O)(=O)N2CCN(c3nc(-c4cccs4)nc4ccccc34)CC2)cc1,-10.5
27,O=S(=O)(c1ccc(OC(F)(F)F)cc1)N1CCN(c2nc(-c3cccs3)nc3ccccc23)CC1,-3.54
28,O=S(=O)(c1ccc2c(c1)CCCC2)N1CCN(c2nc(-c3ccccc3)nc3ccccc23)CC1,-8.51
29,COc1ccc(S(=O)(=O)N2CCN(c3nc(-c4cccs4)nc4ccccc34)CC2)cc1OC,-12
30,COc1ccc(-c2nc(N3CCN(S(=O)(=O)c4ccccc4)CC3)c3ccccc3n2)cc1,-7.46
